Structures are written as SMILES. Several values for one entry are separate records, joined by “and”; a condition that tells them apart may be missing. Identical values can stand only once. In all, about 420,000 compounds went through this assay and about 64,000 (15%) were called active. Inconclusive results (about 27%) are left out. The call rests on the fitted dose curve; in most records, active means well fitted inhibition curve with a large enough effect; inconclusive means small, poorly fitted or top-dose-only effect; inactive means flat fitted curve, though single readings scatter. Only a sample is shown. A call without a number means that no potency is given here.
Potency means the concentration at half of the fitted maximal effect.

The assay in a line: qHTS for Inhibitors of human tyrosyl-DNA phosphodiesterase 1 (TDP1): qHTS in cells in absence of CPT. Further: nearly all actives have a fitted effect of over 55% in size. The settings on record: DT40 Tdp1-/- hTDP1 cells, no CPT, ATP luminescence, 48 h; activity change, negative = growth inhibition: at 46.2 µM (top of the series). In short, it runs like this:
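Compound effects on proliferation are scored in DT40 Tdp1-/-;hTDP1 cells in the absence of CPT. ATP levels (CellTiter-Glo luminescence) are recorded after a ≥48 hr, 37 °C incubation.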
A general note: In qHTS, concentration-response curves come from the screen itself.
For `O=C(COC(=O)c1ccccc1)c1ccc2c(c1)OCCO2`, the Potency entry is “inactive”. On to `O=C(O)c1c(NC(=O)N2CCCC2)sc2c1CCCC2`, for which the Potency entry was “inactive”. Take `COc1ccc(-c2cn3nc(N4CCCC(C(=O)NCCCOC(C)C)C4)sc3n2)cc1` (stereo not drawn): the Potency is 18.4 µM (active).

Consider `CSc1ncnc2c1ncn2CCCNCc1ccco1`, for which the Potency entry is “inactive”.

As for `CCN1CCN(C(=O)c2ccc(CN(c3ccc(C)c(C)c3)S(C)(=O)=O)cc2)CC1`, the Potency result is “inactive”. For `Cn1c2ccccc2c2c(C(=O)N3CCN(c4ccc(F)cc4)CC3)cn(C3CCCC3)c(=O)c21`, the Potency is 23.1 µM (active). Next, `O=C(O)c1ccccc1-c1cccc2nncn12`: “inactive”. On to `CCn1ccnc1C[C@@H]1COc2ccccc2O1`, for which the Potency result is “inactive”. The same measure for `CCOC(=O)C1CCCN(C(=O)c2ccc(N(C)C)cc2)CC1` (stereo not drawn): “inactive”; for `Cc1ccc(OCCNC(=O)CNC(=O)c2ccc(C)c(C)c2)cc1`: “inactive”; for `COc1ccc(OC)c(NC(=O)CSc2nc3cccnc3n2C)c1`: 16.4 µM (active).

With `Cc1ccsc1C(=O)OCC(=O)NCCc1ccccc1`, the Potency entry was “inactive”. The same measure for `Clc1ccc(C[n+]2cc(-c3ccccc3)n3c2CCC3)cc1`: 5.17 µM (active). In the case of `Cc1cn([C@H]2C[C@H](O)[C@@H](/C=C/C(=O)NCCCc3ccccc3)O2)c(=O)[nH]c1=O`, the Potency entry was “inactive”.

As to `Cc1ccc(C)c(N(CC(=O)NCc2ccco2)C(=O)CCC(=O)Nc2ccccn2)c1`, the Potency entry is “inactive”. The same measure for `Cc1cc(C(C)(C)C)n2nc(C)c(-c3ccccc3)c2n1`: “inactive”; for `CCN(CC)S(=O)(=O)c1ccc(OC(C)C)c(N)c1`: “inactive”; for `COC(=O)c1ccc(NC(=S)NN2CCOCC2)cc1`: “inactive”. `COc1ccccc1-c1cc(C(=O)NCCCn2ccnc2)no1`: the Potency entry is “inactive”.

As to `C/C(=N/NC(=O)c1ccncc1)c1ccc2c(c1)OCO2`, the Potency result was “inactive”.

Regarding `CC1(C)CC(=O)C2=C(C1)NCN(CCCN1CCOCC1)C2`, the Potency entry was “inactive”. The same measure for `CN1CCCN(S(=O)(=O)c2ccc3c(c2)OCCO3)CC1`: “inactive”; for `Cc1cccc(CCNS(=O)(=O)c2ccc3c(c2)NC(=O)CO3)c1`: “inactive”; for `O=[N+]([O-])c1ccccc1SNc1ccccn1`: 16.4 µM (active). As to `O=C(N/N=C/c1cc2c(cc1Br)OCO2)C1COc2ccccc2O1` (stereo not drawn), the Potency entry is “inactive”.

For the molecule `COc1ccccc1C(=O)N1C(CC(=O)Nc2ccccc2C)C(=O)NC2CCCCC21` (stereo not drawn), the Potency entry is “inactive”.

For `COc1cc(OC)c(C(=O)Nc2ccc(N(C)C)cc2)cc1OC`, the Potency entry is “inactive”.

For `O=C(NCc1ccccc1)[C@H]1C[C@@H]1[C@H](NP(=O)(c1ccccc1)c1ccccc1)c1ccccc1`, the Potency was 20.6 µM (active). Turning to `CCOC(=O)C1=C(CC)Nc2ccccc2N=C1N`, the Potency entry was “inactive”. Next, `NC(=O)c1nnsc1-c1ccc(-c2snnc2C(N)=O)cc1`: “inactive”. Next, `CCS(=O)(=O)c1ccc(O)c(NC(=O)COc2ccc(Cl)cc2)c1`: “inactive”.

For `CCOC(=O)COn1c(=O)c(-c2ccc(OCC)cc2)[n+]([O-])c2ccccc21`, the Potency entry was “inactive”. As to `CCCNC(=O)C1(C)CCCN(Cc2c(C)nn(-c3ccccc3)c2C)C1` (stereo not drawn), the Potency result is “inactive”. With `NS(=O)(=O)c1ccc(Nc2nc(-c3ccccc3)cs2)cc1`, the Potency result was “inactive”.

Consider `CC(C)=CCN1CCC2(CCc3ccccc32)CC1`, for which the Potency is 20.6 µM (active).

Turning to `CC(NC(=O)COc1ccccc1)C(=O)NC1=NCCS1` (stereo not drawn), the Potency result is “inactive”.

In the case of `Cc1csc2nc(COC(=O)c3ccc(NC(=O)COc4ccccc4F)cc3)cc(=O)n12`, the Potency was 18.4 µM (active). The same measure for `COC(=O)Cc1cnc(NC(=O)CSc2nc(C(C)C)cc(=O)[nH]2)s1`: “inactive”. Next, `COc1ccc(-c2ccc(CN3C(CC(C)C)C(=O)N(Cc4cn(CC5CCCCC5)nn4)CCS3(=O)=O)cc2)cn1` (stereo not drawn): 18.4 µM (active); `COc1ccc(OC)c(-c2csc(NC(=O)COC(=O)C3CC3)n2)c1`: “inactive”; `COc1ccc(-c2nn(CC(=O)NC3CCCC3)c3c2cnc2ccc(F)cc23)cc1`: “inactive”. Next, `CN(CCc1ccccn1)C1CCCN(S(=O)(=O)c2ccccc2Cl)C1` (stereo not drawn): “inactive”; `Cc1cccc(OCC(=O)Nc2ccccc2F)c1`: “inactive”; `CC(=O)N1CCCc2cc(S(=O)(=O)N3CCCC(C(=O)N4CCN(c5cccc(Cl)c5)CC4)C3)ccc21` (stereo not drawn): 2.59 µM (active) and 8.2 µM (active). For the molecule `CN(C)CC/C=C1\c2ccccc2CSc2ccccc21`, the Potency result is “inactive”.

For the molecule `COc1ccc(-c2[nH]nc3c2C(c2ccncc2)C(C#N)=C(N)O3)cc1` (stereo not drawn), the Potency entry was “inactive”. In the case of `Cc1ccc(S(=O)(=O)NC2(C(F)(F)F)NC(=O)N(CCc3ccccc3)C2=O)cc1` (stereo not drawn), the Potency entry was “inactive”.

On to `O=c1[nH]c(SCc2ccccc2)nnc1-c1ccccc1`, for which the Potency entry was “inactive”. Next, `COc1ccc(N)c(C)c1`: “inactive”; `Cc1ccccc1-c1nc(SCC(=O)N(C)c2ccccc2)c2c(=O)n(C)c(=O)n(C)c2n1`: 9.2 µM (active). Regarding `Cc1ccc(C)c(N2CCN(S(=O)(=O)c3c(C)[nH]c(C)c3C(=O)N3CCCC3)CC2)c1`, the Potency was 23.1 µM (active).

Regarding `COCCNC(=O)CCCn1c(=O)c2ccccc2n(Cc2cccc([N+](=O)[O-])c2)c1=O`, the Potency result is “inactive”. For the molecule `O=C(Nc1sc2c(c1-c1nc3ccccc3[nH]1)CCCC2)C1CC1`, the Potency entry was “inactive”. Next, `CCOC(=O)C1CCN(C(=O)Nc2cccc(OC)c2)CC1`: “inactive”; `CCc1ccc(C(=O)NC(=S)Nc2ccccc2N2CCOCC2)cc1`: “inactive”. The same measure for `Cc1cc(C)c(S(=O)(=O)N2C=CC(C(F)(F)F)=NCC2)c(C)c1`: “inactive”; for `COc1cccc(-n2cc(C(=O)O)c3ccccc3c2=O)c1`: “inactive”; for `C=CCNc1nc(Nc2ccc(Cl)cc2)nc(OC)n1`: “inactive”. Next, `COCCCNc1nc2ccccc2nc1NS(=O)(=O)c1ccc(F)cc1`: “inactive”; `Cc1cc(C)cc(NC(=O)CCCc2nc(-c3ccccc3Cl)no2)c1`: “inactive”. As to `O=C1CN(C(=O)COC(=O)c2cnc(Cl)c(Cl)c2)c2ccccc2N1`, the Potency result was “inactive”. As to `CCN1CCN(C(=O)CN(C)S(=O)(=O)c2ccc(OC)cc2)CC1`, the Potency entry was “inactive”. The same measure for `C#CC(CCN1CCCCC1)(OC)c1ccccc1` (stereo not drawn): “inactive”; for `Cc1ccc(S(=O)(=O)N2CCN(C(=O)COC(=O)c3c(C)noc3C)CC2)c(C)c1`: “inactive”; for `CCOc1ccc(NC(=O)c2ccc(CSc3nnnn3C)cc2)cc1`: “inactive”. As to `Cc1cccn2c(=O)c3cc(C(=O)NC4CCCCC4)sc3nc12`, the Potency result was “inactive”. Next, `COc1cccc(CC2(CO)CCN(Cc3cnc(-c4cccc(C)c4)nc3)CC2)c1`: 20.6 µM (active).

As to `COc1cc2c(cc1O)C(SC)=NC(C)(C)C2`, the Potency was 29.1 µM (active). For the molecule `CC(=O)N(CN1C(=O)C2C3C=CC(C3)C2C1=O)c1cccc(Cl)c1` (stereo not drawn), the Potency result is “inactive”.

Turning to `COc1ccc(C2CC(c3cccc(OC)c3)=NN2c2ccc(S(N)(=O)=O)cc2)cc1` (stereo not drawn), the Potency result was “inactive”.

For the molecule `Cn1c(=O)c(C(=O)O)nn(-c2ccccc2)c1=O`, the Potency is 16.4 µM (active).

With `CC1CN(C2CCCCC2)c2nc3c(c(=O)n(C)c(=O)n3C)n2C1` (stereo not drawn), the Potency entry is “inactive”.

As to `CN(C)c1nc2n(c(=O)n1)CCO2`, the Potency result is “inactive”.

`Cc1nc2sc(C(c3ccco3)N3CCC4(CC3)OCCO4)c(O)n2n1` (stereo not drawn): the Potency result was “inactive”. With `O=C(COc1ccc(Cl)cc1)NCCC1=CCCCC1`, the Potency result is “inactive”. The same measure for `O=C(c1cc(C2CCCCN2S(=O)(=O)c2ccccc2)on1)N1CCOCC1` (stereo not drawn): “inactive”. For `COc1cc(/C=C/C(=O)O)cc(S(=O)(=O)Nc2ccccc2C(=O)NCCc2ccccc2)c1OC`, the Potency entry was “inactive”.

As to `COc1cccc(CNC(=O)Cn2ncn3c(cc4ccccc43)c2=O)c1`, the Potency result was “inactive”. Take `COC(=O)c1ccccc1NC(=O)c1cc(-c2ccccc2O)no1`: the Potency entry is “inactive”. Next, `NS(=O)(=O)c1ccc(NC(=O)/C=C/c2ccccc2Cl)cc1`: “inactive”; `O=C(NCc1ccccc1)C(c1cccnc1)N(C(=O)c1csnn1)c1ccc(F)cc1` (stereo not drawn): “inactive”; `CCCCN(C)CCC(=O)Nc1ccc(Cl)cc1`: “inactive”. On to `C[C@@H](NC(=O)OC(C)(C)C)c1nnc(S(=O)(=O)Cc2ccccc2)o1`, for which the Potency was 1.03 µM (active).

`COc1ccc(NC(=O)N2CCCC2C(=O)NCc2ccccc2Cl)cc1` (stereo not drawn): the Potency result was “inactive”. With `CCc1ccccc1NC(=O)Cc1cn(C)c2ccccc12`, the Potency result is “inactive”.

On to `COCCCNC(=O)CCc1nc2cccnc2n1Cc1ccc(OC)cc1`, for which the Potency entry is “inactive”. The same measure for `O=C(c1cccc(C(=O)N2CCN(c3ccc(F)cc3)CC2)c1)N1CCN(c2ccc(F)cc2)CC1`: 13 µM (active); for `COc1ccc(OC)c(CN2CCN(C(=O)CNC(=O)c3cc(C)cc(C)c3)CC2)c1`: “inactive”; for `COC(=O)c1ccc2c(c1)S(=O)(=O)NC(=NCCCN1CCOCC1)S2`: “inactive”. `O=C(/C=C/c1ccccc1[N+](=O)[O-])OCC(=O)N1CCCC1`: the Potency entry is “inactive”. Next, `CCOC(=O)C(=CNNc1ccsc1C(=O)OC)C(=O)OCC`: 10.3 µM (active); `CC(C)n1c(C(O)c2ccccc2)nc2ccccc21` (stereo not drawn): “inactive”; `COc1ccc(NC(=O)c2ccc3oc(=O)c(S(=O)(=O)c4ccc(F)cc4)cc3c2)c(OC)c1`: “inactive”. `Cc1cc(NC(=O)CSc2nc(=O)cc(N)n2-c2ccc(F)cc2)no1`: the Potency result was “inactive”.

Consider `CCOc1ccc(S(=O)(=O)NCCC(=O)NCC(C)(C)N2CCOCC2)cc1`, for which the Potency entry was “inactive”. Turning to `COc1ccc(C(=O)CSc2c(C(C)C)cnc3c2c(=O)n(C)c(=O)n3C)cc1`, the Potency was 13 µM (active). Next, `COC(=O)C1=C(C(=O)c2ccc(C)cc2)C(c2ccccc2)n2nnnc2N1` (stereo not drawn): “inactive”; `COc1ccc2oc(C(=O)NCC(Cc3ccccc3)N(C)C)c(C)c2c1` (stereo not drawn): “inactive”. As for `COC(=O)[C@]1(S(=O)(=O)c2ccccc2)C[C@@H]2ON=C(c3ccc(OC)cc3)[C@@H]2C1`, the Potency entry was “inactive”.

`CCNC(=O)NNC(=O)C1CC(c2cccs2)=NO1` (stereo not drawn): the Potency entry is “inactive”. Next, `CC(NC(=O)c1cc2c(=O)n3ccccc3nc2n(C(C)C)c1=N)c1ccccc1` (stereo not drawn): 18.4 µM (active); `Cc1ccccc1C(=O)Nc1ccccc1NC(=O)c1ccccc1C`: “inactive”; `CSc1ccc(CNC(=O)c2ccc(NC(=O)C3=CSCCO3)cc2)cc1`: “inactive”.

Turning to `CC(=O)/C(C)=N\O`, the Potency entry was “inactive”. The same measure for `CC(NC(=O)Nc1ccccc1)c1ccccc1` (stereo not drawn): “inactive”; for `COc1cccc(-c2cc3nc4c(c(N5CCC6(CC5)OCCO6)n3n2)CCCC4)c1`: 20.6 µM (active); for `COc1ccc(Cc2nc3ccc(C(=O)NCc4ccccc4C)cc3o2)cc1`: 8.2 µM (active).

For `CC1CN(C(=O)CN2C(=O)NC(C)(c3ccccc3)C2=O)CC(C)O1` (stereo not drawn), the Potency result is “inactive”.
